# Hits are enriched below; roughly 12% of the tested compounds scored in any of these assays.
# G9a inh – inhibitors of human histone lysine methyltransferase G9a; Potency, µM (doses to about 102 µM), without a hit: at the highest dose activity, negative = inhibition, hits mostly inhibitors; Q96KQ7; G9a H3K9 monomethylation, AlphaScreen, 2 h; hit rate 8.8% among 350,000; also: % is scaled to controls: 0 for no effect and ±100 for the full control effect; nearly all actives have a fitted effect of over 75% in size
# Target sequence (Q96KQ7 913-1193 limits assumed): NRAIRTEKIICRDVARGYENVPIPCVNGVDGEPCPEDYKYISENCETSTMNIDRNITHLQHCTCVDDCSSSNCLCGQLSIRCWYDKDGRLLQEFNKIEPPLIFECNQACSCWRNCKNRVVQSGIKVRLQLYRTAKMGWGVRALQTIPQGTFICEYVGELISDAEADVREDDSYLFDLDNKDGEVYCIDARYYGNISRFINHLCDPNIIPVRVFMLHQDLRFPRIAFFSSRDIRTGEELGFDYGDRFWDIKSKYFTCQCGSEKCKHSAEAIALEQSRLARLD
#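 Step 1: enzyme (final 20 nM) with compound, 15 min RT. Step 2: substrate peptide 500 nM and SAM 20 uM, 2 h RT. Step 3: anti-H3K9me1 antibody and AlphaScreen beads, 10 min, then plate read.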
# HP1b binding inh – blocks HP1-beta chromodomain binding to methylated histone tails; Potency, µM (series often up to 114 µM), inactives show at the highest dose activity change, negative = inhibition, usual class: inhibitors; AID 540317; P83916; AlphaScreen HP1-beta / biotin-H3K9me3 peptide binding; hit rate 0.56% among 390,000; also: nearly all actives have a fitted effect of over 70% in size
# Target sequence (P83916 whole entry, looked up): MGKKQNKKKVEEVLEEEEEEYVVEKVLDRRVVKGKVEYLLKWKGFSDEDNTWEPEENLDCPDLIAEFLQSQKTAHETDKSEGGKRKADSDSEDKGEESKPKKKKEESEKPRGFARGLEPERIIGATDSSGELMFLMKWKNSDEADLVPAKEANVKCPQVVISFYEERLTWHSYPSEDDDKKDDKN
#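 HP1-beta protein (50 nM final) preincubated 30 min at room temperature with biotinylated H3(1-18)K9me3 peptide (50 nM) in PBS pH 7.4, 0.01% Tween-20, then compound added for 30 min. AlphaScreen streptavidin donor/nickel chelate acceptor beads (10 ug/mL final), 30 min dark, luminescence read.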
# BAZ2B block – inhibitors of human BAZ2B bromodomain; Potency, µM (series often up to 114 µM), for the others: at the top dose activity change, negative = inhibition, usual class: inhibitors; AlphaScreen BAZ2B-H3K14Ac peptide displacement; hit rate 4.4% among 360,000; AID 504333; also: % is scaled to controls: 0 for no effect and ±100 for the full control effect; nearly all actives have a fitted effect of over 60% in size
#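 Inhibition is scored as reduced AlphaScreen emission. The BAZ2B/b-H3(5-23)K14Ac complex (50 nM each) in PBS pH 7.4, 0.01% Tween-20 meets compound (up to 110 uM) for 30 min at RT before bead addition.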
# Sfp PPTase inh – blocks B. subtilis Sfp PPTase activity | Q9F4F7 | Biochemical Sfp PPTase activity, qHTS | Potency, µM, for inactives: largest response in the series, negative = inhibition, actives largely listed as inhibitors | hit rate 3.5% among 310,000 | AID 1490;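 also: the enzyme is Sfp with the accession as filed and its product quenches rhodamine fluorescence; 0% = enzyme reaction without inhibitor and -100% = no enzyme wells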
#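 After 15 min at room temperature with compound, 15 nM Sfp received 5 uM rhodamine-CoA plus 12.5 uM BHQ-2-ybbR (50 mM Hepes pH 7.6, 10 mM MgCl2). Rate came from the fluorescence difference over 30 min, ex 525/em 598 nm.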
# PLK1 PBD block – inhibitors of human PLK1 polo-box domain binding; Potency, µM, for inactives: max response, negative = inhibition, hits mostly inhibitors; P53350; hit rate 2.8% among 360,000; Plk1 PBD binding of FITC phosphopeptide, fluorescence polarization; also: series mostly up to about 57 µM; % is scaled to controls: 0 for no effect and ±100 for the full control effect; nearly all actives have a fitted effect of over 65% in size
# JMJD2A Tudor – blocks the human JMJD2A Tudor domain. AID 504339. hit rate 4.4% among 390,000. O75164. AlphaScreen JMJD2A-Tudor / H3K4me3 peptide binding. Potency, µM (doses to about 114 µM), for inactives: at the highest dose activity change, negative = inhibition, most hits filed as inhibitors; also: % is scaled to controls: 0 for no effect and ±100 for the full control effect; nearly all actives have a fitted effect of over 50% in size
# * = called active by the depositor; ? = inconclusive; · = not tested or not shown; [ ] = remark or other dose. Calls follow the shape of the dose curve; as a rule, active = well fitted curve in the direction sought with a large enough effect; inconclusive = small, poorly fitted or top-dose-only effect, or another doubt; inactive = no such curve, though single readings can be large; an effect the other way counts as inactive or inconclusive. Potency is read from the fitted curve at half-maximal effect.
SMILES,G9a inh,HP1b binding inh,BAZ2B block,Sfp PPTase inh,PLK1 PBD block,JMJD2A Tudor
Cc1ccccc1C(N)c1ccncc1 (stereo not drawn),-14.5%,29.9%,-7.6%,4.0%,-11.0%,-11.3%
O=C1/C(=C/c2cccnc2)Oc2cc(OS(=O)(=O)c3ccc(F)cc3)ccc21,-11.3%,-7.6%,-28.6%,-19.2%,-16.1%,39.8µM*
O=C(/C=C/c1ccccc1)NC(=S)NNC(=O)c1ccco1,10µM*,14.8%,-1.1%,-6.1%,-16.8%,-5.4%
COCc1nnc(NC(=O)c2ccccc2Oc2ccccc2)s1,?,30.3%,-8.6%,4.8%,-6.4%,-0.7%
COc1cccc(C(c2c(N)[nH]c(=S)[nH]c2=O)c2c(N)[nH]c(=S)[nH]c2=O)c1,·,19.8%,-8.1%,79.4µM*,-7.5%,?
O=C(Nc1ccc(S(=O)(=O)N2CCCc3ccccc32)cc1)C1CCCO1 (stereo not drawn),44.7µM*,6.8%,3.8%,2.1%,-8.9%,-24.6%
O=C(O)/C=C/C(=O)Nc1ccc(Cc2ccc(NC(=O)/C=C/C(=O)O)cc2)cc1,44.7µM*,19.9%,-29.5%,-8.7%,?,-9.7%
C=CCOc1ccccc1CN1CCC(Cc2ccccc2)CC1,·,?,?,-15.9%,4.8%,3.16µM*
COc1ccc(-c2cc(C(F)(F)F)n3ncc(C(=O)NCC4CCCO4)c3n2)cc1 (stereo not drawn),-7.8%[59 µM],-12.0%,-0.3%,12.2%,7.52µM*,7.5%[11.4 µM]
COc1cccc2cc(C(=O)Oc3ccccc3)c(=O)oc12,·,20.6%,?,-6.9%,-7.3%,-19.9%
Cc1ccc(-c2nc3ncccn3c2Nc2ccc3c(c2)OCCO3)o1,?,-19.2%,?,44.7µM*,-14.2%,?
CCCn1c(-c2ccc(F)cc2)nc2c(NCCN3CCSCC3)nc(C)nc21,·,·,·,3.6%,·,·
CCN(CC)CCNc1nc(SC)nc2sc3c(c12)CCN(C)C3,?,-24.2%,-10.1%,5.6%,-10.6%,-29.5%
CCOc1ccc(NC(=O)C2CCC(CNS(=O)(=O)c3ccc4c(c3)CCCC(=O)N4)CC2)cc1 (stereo not drawn),8.4%[59 µM],43.1%,2.0%,·,·,2.6%
O=C(O)c1cccc(NC(=O)c2cn(-c3ccccc3)nc2-c2cc3ccccc3o2)c1,4.7%[59 µM],-1.9%,50.1µM*,1.0%,?,-27.8%
O=C(Nc1nccs1)C1CCCN1S(=O)(=O)c1ccc(Cl)cc1 (stereo not drawn),-45.6%[59 µM],21.6%,·,8.7%,-4.2%,-13.4%
CS(=O)(=O)Nc1cccc(-c2nc(-n3ccnc3)c3ccccc3n2)c1,-31.7%[0.501 µM],·,·,14.8%,·,·
CCC1CCCCN1C(=O)COc1ccc(S(=O)(=O)N2CCOCC2)cc1Cl (stereo not drawn),-27.0%[12.7 µM],30.9%,-1.5%,·,1.3%,6.7%
C#CCOCCOCCOCCNc1nc(N2CCN(C(=O)[C@H](Cc3ccc(O)cc3)n3cc(CCO)nn3)CC2)nc(N2CCN(C(=O)[C@H](Cc3ccc(O)cc3)n3cc(CCO)nn3)CC2)n1,35.5µM*,·,?,13.4%,·,·
CC1=CS(=O)(=O)CC1Sc1ncn[nH]1 (stereo not drawn),?,11.5%,-9.6%,13.6%,-6.5%,?
OC(COc1ccccc1)CSc1ncn[nH]1 (stereo not drawn),12.8%[12.7 µM],26.0%,6.8%,5.7%,-2.4%,-9.5%
CCOC(=O)c1c(NC(=O)CSc2nc(-c3ccccc3)cc(C(F)(F)F)n2)sc(C)c1C,6.31µM*,11.4%,5.7%,·,·,-15.5%
CCN(CCO)c1ncnc2c1sc1nc(C(C)C)c3c(c12)CC(C)(C)OC3,-15.7%[59 µM],5.5%,8.0%,13.2%,1.8%,-13.5%
CCc1ccc(-n2nc3ccc(NC(=O)c4ccc5c(c4)OCO5)cc3n2)cc1,?,35.4%,?,15.3%,0.5%,7.2%
CCN(C(=O)COC(=O)c1ccc2c(c1)OCO2)c1ccc(F)cc1,·,16.3%,·,·,-9.1%,-13.2%
SMILES,G9a inh,HP1b binding inh,BAZ2B block,Sfp PPTase inh,PLK1 PBD block,JMJD2A Tudor
OC(CNC1CCCC1)COc1ccccc1Br (stereo not drawn),·,30.8%,8.1%,-3.7%,-12.2%,-14.3%
CCC(c1nnnn1Cc1ccco1)N(CCN1CCOCC1)Cc1cc2cc(C)ccc2[nH]c1=O (stereo not drawn),?,29.2%,3.6%,44.7µM*,-11.9%,-9.5%
N#CC1=C(N)OC2=C(C(=O)CC(c3ccco3)C2)C1c1ccc(OCc2c(F)cccc2Cl)cc1 (stereo not drawn),-7.6%[0.501 µM],-14.9%,70.8µM*,-24.5%,-6.1%,?
O=C(CCSc1nnc(-c2ccncc2)o1)Nc1cccc2ccccc12,10.0%[59 µM],45.9%,5.7%,6.1%,-10.2%,-21.1%
Cc1ccc(S(=O)(=O)c2nc(-c3ccco3)oc2SCC(C)C)cc1,?,40.8%,-1.0%,·,·,-1.4%
CC1CN(CC(O)COC(c2ccccc2)c2ccccc2)CC(C)O1 (stereo not drawn),35.5µM*,?,56.2µM*,?,-9.5%,0.891µM*
O=C1C(Cl)=C(NCCN2CCOCC2)C(=O)c2ncccc21,·,·,·,-1.5%,·,·
COC(=O)c1cc(CSc2nnc(NC3CCCCC3)s2)oc1C,?,19.4%,?,31.6µM*,-10.9%,89.1µM*
Cc1ccc(O)c(NC(=O)CSc2n[nH]c(-c3ccccc3)n2)c1,9.2%,21.5%,-26.9%,11.6%,-5.2%,-24.0%
Cc1nc2ccccc2n1/C(=N\S(=O)(=O)c1ccccc1)c1ccccc1,50.1µM*,33.6%,1.1%,18.0%,-2.3%,-11.0%
CCOC(=O)Nc1ccc(C(=O)c2ccncc2)cc1,·,59.3%,7.5%,2.6%,8.1%,7.3%
Brc1cccc(-c2cnc3n2CCCCC3)c1,44.7µM*,-15.6%,-9.6%,-16.6%,-2.8%,?
CN(CC(=O)Nc1ccccc1Cl)C(=O)Cn1cnc2ccccc2c1=O,?,20.2%,1.6%,·,-4.2%,-8.5%
CNC(=O)COC(=O)/C=C/c1cn(-c2ccccc2)nc1-c1ccc(C)o1,·,19.1%,-4.0%,50.1µM*,-16.0%,-2.1%
O=C1C(=O)N(Cc2ccccc2)C(c2cccc(O)c2)/C1=C(\O)c1ccc2c(c1)OCCO2 (stereo not drawn),44.7µM*,34.6%,56.2µM*,0.3%,3.1%,-10.7%
CC[C@H](C)[C@H](NC(=O)[C@H](CCC(=O)O)NC(=O)CNC(=O)[C@@H](NC(=O)[C@@H]1CCCN1C(=O)[C@@H](NC(=O)[C@@H]1CCCN1C(=O)[C@@H]1CCCN1C(=O)[C@H](CC(N)=O)NC(=O)[C@H](CC(N)=O)NC(=O)[C@@H](NC(=O)[C@H](CCSC)NC(=O)[C@H](Cc1c[nH]c2ccccc12)NC(=O)CNC(=O)[C@@H](NC(=O)[C@H](CCC(N)=O)NC(=O)[C@@H](N)CCC(=O)O)[C@@H](C)CC)[C@@H](C)O)[C@@H](C)CC)C(C)C)C(=O)O,·,·,·,5.5%,·,·
CSC(SC)=C(C(C)=O)C(=O)c1ccc(C)cc1,?,20.8%,-6.8%,5.7%,-16.5%,-6.6%
CCOC(=O)C1(Cc2ccccc2)CCCN(S(=O)(=O)N(C)C)C1 (stereo not drawn),29.3%,30.2%,-3.5%,21.1%,1.5%,4.3%
O=C(CCc1nc2ccccc2[nH]1)N1CCc2ccccc2C1,89.1µM*,13.5%,5.3%,4.5%,?,-20.7%
